Reference: PubChem BioAssay
Active and inactive are the calls of the source.

Key:
[1] = E. coli DRC41 culture turbidity changes, primary screen, E. coli filamentation inducer project, strain DRC41, OD650, 48 h (AID 1152);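 also: E. coli MC1000 strain DRC41 lacking acrAB efflux pump and sulA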; details: E. coli DRC41 (acrAB sulA), higher = more signal, called active from +8 up or from −8 down
[2] = small-molecule binders of probe aLefty1, primary screen, biochemical, small-molecule microarray, 635/667 nm fluorescence (AID 1153); details: higher = more signal;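 also: score merges spot fluorescence with signal-to-noise ratio from the scanned slide images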
[3] = PSAC antagonists in infected red cells, primary screen, cell-based, P. falciparum Indochina, OD700, 1 h (AID 1154); details: P. falciparum Indochina infected RBC osmotic lysis, higher = more signal, called active from +8 up or from −8 down
[4] = PSAC antagonists in infected red cells, primary screen, cell-based, P. falciparum Indochina, OD700, 2 h (AID 1155);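 also: lysis reports solute entry through the parasite surface anion channel PSAC; channel blockers reduce lysis of infected cells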; details: P. falciparum Indochina infected erythrocytes, osmotic lysis OD700; higher = more signal, called active from +8 up or from −8 down
[5] = osmotic lysis modulators in infected erythrocytes, primary screen, PSAC antagonist project, cell-based, P. falciparum Indochina, OD700, 3 h (AID 1156); details: higher = more signal, called active from +8 up or from −8 down
[6] = PSAC antagonists in infected red cells, primary screen, cell-based, P. falciparum Indochina, OD700, 18 h (AID 1157); details: P. falciparum Indochina infected erythrocytes, osmotic lysis OD700, 18 h; higher = more signal, called active from +8 up or from −8 down
[7] = modulators of S6 phosphorylation in cells, primary screen, cell-based, A549, cytoblot, luminescence, serum-stimulated (AID 1158); details: A549 phospho-S6 cytoblot, 5 h, higher = more signal;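 also: serum-stimulated A549 lung adenocarcinoma cells; signal is phosphorylated S6 detected by cytoblot immunostaining with HRP secondary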
[8] = molecular target: NADPH oxidase 2 (Homo sapiens) (UniProt P04839); assay: NOX2-dependent H2O2 signal modulators, primary screen, NOX inhibitor project, cell-based, HEK293-NOX2, PMA-stimulated, Amplex Red fluorescence (AID 1159); details: 45 min, higher = more signal, called active from +8 up or from −8 down; also: test concentration not given here
[9] = molecular target: NADPH oxidase 4 (Homo sapiens) (UniProt Q9NPH5); assay: NOX4-dependent H2O2 signal modulators, primary screen, NOX inhibitor project, cell-based, HEK293-NOX4, tetracycline-induced, Amplex Red fluorescence (AID 1160); details: 45 min, higher = more signal, called active from +8 up or from −8 down
[10] = molecular target: NADPH oxidase 5 (Homo sapiens) (UniProt Q96PH1); assay: NOX5-dependent H2O2 signal modulators, primary screen, NOX inhibitor project, cell-based, HEK293-NOX5, Amplex Red fluorescence (AID 1161); details: HEK293-NOX5, ionomycin, 45 min, higher = more signal
Chain of NADPH oxidase 5 (Homo sapiens) (Q96PH1 whole entry, looked up): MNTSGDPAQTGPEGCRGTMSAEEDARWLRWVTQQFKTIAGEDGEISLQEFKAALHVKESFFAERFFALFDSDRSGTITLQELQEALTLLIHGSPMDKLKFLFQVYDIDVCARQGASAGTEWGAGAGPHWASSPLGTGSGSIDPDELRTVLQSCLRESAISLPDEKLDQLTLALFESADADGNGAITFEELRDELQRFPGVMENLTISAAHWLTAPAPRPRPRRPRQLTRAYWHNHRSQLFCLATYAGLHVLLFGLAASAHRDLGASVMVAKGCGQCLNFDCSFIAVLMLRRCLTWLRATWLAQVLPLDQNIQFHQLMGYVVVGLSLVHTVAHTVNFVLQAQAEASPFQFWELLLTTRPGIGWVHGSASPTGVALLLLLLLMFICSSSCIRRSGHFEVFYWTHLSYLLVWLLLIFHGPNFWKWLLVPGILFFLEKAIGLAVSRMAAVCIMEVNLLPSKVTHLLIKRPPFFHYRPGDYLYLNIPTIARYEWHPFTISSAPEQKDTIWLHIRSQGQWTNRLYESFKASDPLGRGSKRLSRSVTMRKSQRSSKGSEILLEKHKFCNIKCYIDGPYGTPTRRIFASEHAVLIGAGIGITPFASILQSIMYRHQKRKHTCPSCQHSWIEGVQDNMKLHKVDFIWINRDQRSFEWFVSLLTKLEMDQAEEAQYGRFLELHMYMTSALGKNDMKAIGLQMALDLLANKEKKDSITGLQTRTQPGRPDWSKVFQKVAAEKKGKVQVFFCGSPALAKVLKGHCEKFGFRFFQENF

Chain of NADPH oxidase 4 (Homo sapiens) (Q9NPH5 whole entry, looked up): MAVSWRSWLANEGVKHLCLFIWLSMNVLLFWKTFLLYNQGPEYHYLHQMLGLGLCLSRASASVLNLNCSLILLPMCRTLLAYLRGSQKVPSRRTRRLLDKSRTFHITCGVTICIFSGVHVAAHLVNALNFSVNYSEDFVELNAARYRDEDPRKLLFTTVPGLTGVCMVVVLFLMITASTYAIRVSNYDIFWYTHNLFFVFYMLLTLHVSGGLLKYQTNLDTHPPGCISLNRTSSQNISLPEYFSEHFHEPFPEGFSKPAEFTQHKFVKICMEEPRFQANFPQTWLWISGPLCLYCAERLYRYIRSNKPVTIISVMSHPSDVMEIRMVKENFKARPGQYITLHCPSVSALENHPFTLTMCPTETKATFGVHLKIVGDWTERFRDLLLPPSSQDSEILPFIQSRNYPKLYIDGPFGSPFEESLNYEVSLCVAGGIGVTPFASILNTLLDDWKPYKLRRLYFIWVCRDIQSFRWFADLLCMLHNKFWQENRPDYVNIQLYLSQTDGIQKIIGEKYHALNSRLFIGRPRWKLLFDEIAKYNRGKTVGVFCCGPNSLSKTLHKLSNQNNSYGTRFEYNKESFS
Chain of NADPH oxidase 2 (Homo sapiens) (P04839 whole entry, looked up): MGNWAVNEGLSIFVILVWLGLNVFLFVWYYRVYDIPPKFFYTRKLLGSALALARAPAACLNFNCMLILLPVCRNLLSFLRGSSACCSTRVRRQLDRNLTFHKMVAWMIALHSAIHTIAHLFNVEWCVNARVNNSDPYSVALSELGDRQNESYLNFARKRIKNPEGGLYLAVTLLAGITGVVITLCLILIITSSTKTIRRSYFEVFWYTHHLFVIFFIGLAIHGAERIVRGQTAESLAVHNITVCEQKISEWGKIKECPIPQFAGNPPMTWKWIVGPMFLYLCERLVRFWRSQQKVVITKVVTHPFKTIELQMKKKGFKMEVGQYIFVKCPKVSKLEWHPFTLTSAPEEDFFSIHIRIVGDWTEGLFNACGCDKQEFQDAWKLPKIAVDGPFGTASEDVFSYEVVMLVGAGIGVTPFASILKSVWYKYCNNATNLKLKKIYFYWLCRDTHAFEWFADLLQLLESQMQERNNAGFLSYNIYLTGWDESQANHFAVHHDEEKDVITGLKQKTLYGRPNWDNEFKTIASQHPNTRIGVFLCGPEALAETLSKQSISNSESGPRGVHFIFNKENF

Structure (SMILES)	z-score [1]	composite z-score [2]	z-score [3]	z-score [4]	z-score [5]	z-score [6]	z-score [7]	z-score [8]	z-score [9]	z-score [10]
COc1ccc(C(=O)Nc2ccc(CN3C(=O)[C@@]4(O[C@@H](CCn5cc(CCO)nn5)[C@H]([Si](C)(C)c5ccc(OC)cc5)[C@H]4C)c4ccccc43)cc2)cc1	-2.53 (inactive)	0.232	27.6 (active)	16.4 (active)	2.35 (inactive)	1.43 (inactive)	-0.368	-1.81 (inactive)	0.515 (inactive)	3.12
CCCN1C(=O)[C@@]2(c3ccc([N+](=O)[O-])cc3)CC(=O)N(CC34CC5CC(CC(C5)C3)C4)[C@@H]2c2ccc(CO)cc21	-0.803 (inactive)	0.334	0.336 (inactive)	0.0149 (inactive)	0.519 (inactive)	-0.312 (inactive)	-0.574	0.658 (inactive)	0.148 (inactive)	0.631
CC(C)(C)OC(=O)CC[C@]1(C(=O)NCC(O)CO)N=C(c2ccc(OCCCO)cc2)O[C@H]1c1ccccc1N=[N+]=[N-] (stereo not given in full)	0.618 (inactive)	0.215	29.9 (active)	27.1 (active)	1.38 (inactive)	6.1 (inactive)	-0.465	-3.04 (inactive)	1.04 (inactive)	-1.68
COc1ccc([Si](C)(C)[C@H]2[C@H](CC(=O)N3Cc4ccccc4C[C@H]3CO)O[C@@]3(C(=O)N(c4ccccc4)c4ccccc43)[C@@H]2C)cc1	0.968 (inactive)	0.701	11.9 (active)	2.16 (inactive)	1.24 (inactive)	1.09 (inactive)	1.35	-1.56 (inactive)	-0.499 (inactive)	-2.51
COC(=O)[C@@]1(Cc2ccccc2)[C@H]2c3cc(C(=O)N(C)C)n(CCSC(=N)N)c3C[C@H]2CN1C(=O)c1ccccc1	-0.817 (inactive)	0.138	0.929 (inactive)	0.542 (inactive)	0.746 (inactive)	0.494 (inactive)	-0.0307	0.251 (inactive)	-0.357 (inactive)	-1.01
COCCOC(=O)N1C(=O)[C@@]2(c3ccccc31)[C@H](c1ccc(O)cc1)N1[C@H](c3ccccc3)[C@H](c3ccccc3)OC(=O)[C@H]1[C@@H]2C(=O)N1CCCCCCC1	-0.59 (inactive)	2.86	-0.0501 (inactive)	0.619 (inactive)	-0.363 (inactive)	0.14 (inactive)	-0.43	0.54 (inactive)	0.898 (inactive)	1.32
COCCCNC(=O)[C@@]1(Sc2ccc(C)cc2)CC(=O)N(Cc2ccccc2C(F)(F)F)[C@@H]1c1ccc(CO)cc1I	0.0516 (inactive)	0.112	2.06 (inactive)	0.786 (inactive)	0.385 (inactive)	0.377 (inactive)	-0.248	0.843 (inactive)	-1.01 (inactive)	2.49
CN(C)C(=O)[C@@]1(Cc2ccccc2CN=[N+]=[N-])COC(c2ccc(OCCCO)cc2)=N1	2.37 (inactive)	0.236	25.9 (active)	11.1 (active)	4.63 (inactive)	1.67 (inactive)	0.0188	-4.96 (inactive)	-1.37 (inactive)	-3.41
NC(=O)N1C(=O)C2C(C1=O)C1C=C(CCCO)C2C(c2ccc(CN3CCCC3)cc2)N1Cc1sc2ccccc2c1Cl (stereo not given)	-0.711 (inactive)	-0.251	3.48 (inactive)	0.894 (inactive)	0.363 (inactive)	0.504 (inactive)	0.457	-0.101 (inactive)	0.353 (inactive)	0.198
CCOC(=O)C1=CC[C@@H](c2ccccc2)N(S(=O)(=O)c2ccc(C)cc2)[C@H]1c1ccccc1I	-0.801 (inactive)	1.24	1.18 (inactive)	0.948 (inactive)	-0.597 (inactive)	0.631 (inactive)	-0.94	0.62 (inactive)	0.205 (inactive)	0.721
CC(C)[Si](C#CCCc1ccccc1)(O[C@H](c1ccccc1)c1cn(Cc2ccccc2)nn1)C(C)C	1.09 (inactive)	0.188	1.36 (inactive)	0.308 (inactive)	-0.329 (inactive)	0.53 (inactive)	0.534	-0.967 (inactive)	-0.899 (inactive)	-3.17
O=C1N(Cc2ccccc2)c2ccccc2C[C@@]12COC(c1ccc(OCCCO)cc1)=N2	0.0226 (inactive)	0.391	25.5 (active)	10.1 (active)	3.4 (inactive)	1.33 (inactive)	0.255	-0.231 (inactive)	-0.221 (inactive)	-1.79
O=C1O[C@H](c2ccccc2)[C@H](c2ccccc2)N2[C@H]1[C@@H](C(=O)O)[C@]1(C(=O)Nc3ccc(C#CCCO)cc31)[C@H]2c1ccc(OCCO)cc1	0.761 (inactive)	0.154	4.88 (inactive)	0.927 (inactive)	0.232 (inactive)	0.138 (inactive)	0.112	1.43 (inactive)	1.21 (inactive)	0.51
C=CCN1Cc2ccccc2[C@H]2OC(c3ccc(OCCCO)cc3)=N[C@@]2(CCS(=O)(=O)c2ccccc2)C1=O	-0.028 (inactive)	0.607	30.4 (active)	27.2 (active)	1.47 (inactive)	6 (inactive)	-0.272	-0.697 (inactive)	1.93 (inactive)	0.119
O=C1C=C(c2ccccc2)C(=O)C2=C1CC([C@H]1Oc3ccccc3S(=O)(=O)N3CCC[C@@H]13)=CC2	-0.0139 (inactive)	-0.101	2.36 (inactive)	0.445 (inactive)	-0.299 (inactive)	0.0841 (inactive)	-0.154	-0.368 (inactive)	-3.24 (inactive)	-2.66
O=C1N(CCS(=O)(=O)c2ccccc2)c2ccccc2C[C@]12N=C(c1ccc(OCCCO)cc1)O[C@@H]2c1ccccc1	-0.499 (inactive)	0.732	26.3 (active)	18.6 (active)	1.85 (inactive)	2.95 (inactive)	-0.18	-0.304 (inactive)	0.615 (inactive)	0.627
COCCOC(=O)N1C(=O)[C@@]2(c3cc(C#CCCO)ccc31)[C@H](c1ccccc1OCCO)N1[C@H](c3ccccc3)[C@H](c3ccccc3)OC(=O)[C@H]1[C@@H]2C(N)=O	1.46 (inactive)	-0.278	20.3 (active)	4.04 (inactive)	0.633 (inactive)	0.934 (inactive)	0.868	1.81 (inactive)	0.552 (inactive)	-0.302
CC(C)C(=C=CC[C@H](O)c1ccccc1OCCO)C[C@H](O)c1cc(Cl)cc(Cl)c1O	-0.279 (inactive)	0.199	19.5 (active)	4.2 (inactive)	-0.25 (inactive)	1.44 (inactive)	-0.383	-1.24 (inactive)	-1.67 (inactive)	-1.88
COCCCNC(=O)[C@@H]1c2ccccc2C(=O)N(Cc2ccc(OC(F)(F)F)cc2)[C@H]1c1ccc(CO)cc1	-0.771 (inactive)	0.0271	1.93 (inactive)	0.566 (inactive)	0.913 (inactive)	0.303 (inactive)	0.0296	-0.385 (inactive)	0.915 (inactive)	1.91
COc1ccc(C#Cc2ccc3c(c2)[C@]2(C(=O)N3)[C@H](C(=O)O)[C@H]3C(=O)O[C@H](c4ccccc4)[C@H](c4ccccc4)N3[C@@H]2c2ccccc2OCCO)cc1	0.987 (inactive)	-0.707	-0.357 (inactive)	-0.566 (inactive)	-10.3 (active)	-2.29 (inactive)	1.56	2.09 (inactive)	-0.415 (inactive)	-2.32
CC1CC/C=C\[C@H]2OC34C=CCN(C(C)(C)C)C(=O)[C@H]3N(CCCO)C(=O)[C@@H]4C2C(=O)O1 (stereo not given in full)	0.0581 (inactive)	-0.0954	-0.022 (inactive)	0.571 (inactive)	-0.857 (inactive)	0.235 (inactive)	0.337	0.78 (inactive)	-2.14 (inactive)	1.25
COC(=O)[C@@]1(Cc2ccccc2)[C@H]2c3cc(C(=O)N(C)C)n(Cc4ccc(C(F)(F)F)nc4)c3C[C@H]2CN1C(=O)c1ccccc1	-1.64 (inactive)	1.1	1.5 (inactive)	0.234 (inactive)	1.3 (inactive)	0.715 (inactive)	0.184	0.0745 (inactive)	-1.31 (inactive)	-3.12
C=CCC(OC(C)=O)[C@@H]1[C@@H](N(Cc2cccc3ccccc23)C(=O)Cc2ccc(OC)cc2)c2cc(OCCCO)ccc2N1C(=O)Cc1ccc2ccccc2c1 (stereo not given in full)	-0.504 (inactive)	0.285	2.18 (inactive)	0.0026 (inactive)	1.42 (inactive)	-0.0843 (inactive)	0.909	-2.23 (inactive)	-0.887 (inactive)	-1.91
COc1ccc([Si](C)(C)[C@H]2[C@H](CCO)O[C@@]3(C(=O)N(Cc4cccc(N(C=O)c5ccccc5)c4)c4ccccc43)[C@@H]2C)cc1	2.15 (inactive)	-0.339	2.24 (inactive)	2.47 (inactive)	1.1 (inactive)	1.82 (inactive)	1.91	-1.31 (inactive)	0.451 (inactive)	0.00518
O=C(NCC(O)CO)[C@@]1(CCS(=O)(=O)c2ccccc2)N=C(c2ccc(OCCCO)cc2)O[C@H]1c1ccccc1 (stereo not given in full)	-0.295 (inactive)	0.419	25.6 (active)	19.1 (active)	2.38 (inactive)	1.39 (inactive)	1.07	-0.356 (inactive)	1.47 (inactive)	1.33
